# MCL1 BIM primary = inhibitors of MCL1 binding to BIM-BH3, primary screen, biochemical, fluorescence polarization; GST-MCL1 / FITC-Bim-BH3 fluorescence polarization; inhibition, % at 10.9 µM; 0.68% of 320,000 active;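 active = inhibition above the mean inhibition of all tested compounds plus 3 SD, set per campaign, cut at about 40% in these data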;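 also: 0% = DMSO wells and 100% = unlabeled Bim-BH3 peptide control; higher means more loss of mP so more displacement of Bim peptide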
# MEX-5 binding = MEX-5 zinc finger RNA-binding disruptors – biochemical, C. elegans, fluorescence polarization, MLPCN library, primary screen | Zinc finger protein mex-5 (Caenorhabditis elegans), Q9XUB2 | MEX-5/FITC-TCR2 RNA binding; active compounds read low | activity score (negative = inhibition of binding), % at 10 µM | 0.38% of 300,000 active | AID 1832, 2009;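 active = inhibition past about -25% in most replicates, and total fluorescence under double the plate's negative control median, limit read from the data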;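 also: 0% = DMSO and -100% = 5 µM competing unlabeled TCR2 RNA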
# GLD-1 TGE inh = GLD-1/TGE RNA complex disruptors, primary screen, biochemical, fluorescence polarization | purified GLD-1 + fluorescein TGE RNA | inhibition, % at 5.96 µM | 0.44% of 320,000 active | AID 2280, 2010;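 active = percent inhibition above a per-plate cutoff, the plate mean of test compounds plus 3 SD, cut at about 30% in these data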;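 also: 0% = DMSO wells with GLD-1 and probe and 100% = wells lacking GLD-1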
# BCLXL inh = inhibitors of human Bcl-xL, primary screen, biochemical, fluorescence polarization, HTS; 0.7% of 320,000 active; GST-Bcl-xL / FITC-Bim BH3 peptide fluorescence polarization; Bcl-2-like protein 1 (Homo sapiens), Q07817; inhibition, % at 10.9 µM;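 active = inhibition above the mean of all tested compounds plus 3 SD, cutoff set per campaign, cut at about 30% in these data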;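 also: 0% = DMSO wells and 100% = unlabeled Bim-BH3 peptide competitor; inhibitors lower millipolarization by displacing the labeled peptide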
# Target sequence (Q07817 whole entry, looked up): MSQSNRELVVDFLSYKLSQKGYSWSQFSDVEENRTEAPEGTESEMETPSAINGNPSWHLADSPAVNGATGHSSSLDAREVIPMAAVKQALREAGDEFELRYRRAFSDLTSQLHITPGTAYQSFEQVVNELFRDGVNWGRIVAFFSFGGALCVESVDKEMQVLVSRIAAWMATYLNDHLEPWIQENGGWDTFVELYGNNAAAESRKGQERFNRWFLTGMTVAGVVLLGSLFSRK
# E coli Lon inh = inhibitors of E. coli Lon protease, primary screen, biochemical, fluorescence polarization; P0A9M0; purified E. coli Lon protease; inhibition, % at 7.94 µM; 0.42% of 360,000 active; in the data active = inhibition above about 13%, passing the limit was not always enough;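 also: 0% = enzyme with probe and DMSO and 100% = no enzyme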
# EBV gp42 block = Epstein-Barr virus gp42 inhibitors, primary screen, biochemical, uHTS, fluorescence polarization; 0.42% of 220,000 active; Fluorescence polarization binding assay, mP read-out; inhibition, % (tested at 21.74 µM); AID 1085, 2008; in the data active = inhibition above about 50%
# * marks the source's active call; other numbers are inactive results; i = inactive; ? = inconclusive; nt = no result given. A selection: hits, their analogues and other compounds. The true share with any hit is near 1.5%.
SMILES,MCL1 BIM primary,MEX-5 binding,GLD-1 TGE inh,BCLXL inh,E coli Lon inh,EBV gp42 block
COc1ccccc1C(=O)Nc1ccnn1C1CCN(C(C)CSC)CC1 (stereo not drawn),45*,-26*,13,42*,-4,nt
O=C(CSc1nnc(Cc2cc(=O)[nH]c(=O)[nH]2)n1-c1ccc(F)cc1)N1CCCCC1,2,-1,24,7,14*,3
O=c1c(-c2ccc(Br)cc2)[n+]([O-])c2ccccc2n1OCc1ccccn1,3,-2,-5,9,-7,8
COc1ccccc1C#Cc1cnc2c(c1)C(=O)N([C@H](C)CO)C[C@H](C)[C@@H](CN(C)S(=O)(=O)c1cn(C)cn1)O2,nt,nt,nt,nt,2,nt
Cc1cc(C)nc(-n2ncc3c2CC(C)CC3=O)n1 (stereo not drawn),4,-1,2,-3,5,-6
CCC(=O)c1ccc(OCC(=O)OCC(=O)NCC2CCCCC2)cc1,-4,2,5,-1,-3,nt
Cc1ccc2cc(/C=C3\N=C(c4ccccc4)OC3=O)c(N3CCOCC3)nc2c1,-12,-34*,0,-4,nt,158*
CCN(CC)CCC(=O)Nc1cccc2c1C(=O)c1ccccc1C2=O,29,-1,13,36*,4,-5
Cc1ccc2cc(CCNC(=O)c3ccc4c(c3)OCO4)c(=O)[nH]c2c1C,-2,1,9,2,1,-19
O=C(O)c1ccc(NS(=O)(=O)c2ccc3c(c2)C(=O)c2ccccc2C3=O)cc1,34,?,22,37*,7,5
CN1/C(=C\P(=O)(N(C)C)N(C)C)C(C)(C)c2ccccc21,47*,2,59*,45*,5,0
Cc1ccccc1C(=O)Nc1ccnn1C1CCN(C2CCSCC2)CC1,36,-13,12,36*,-17,nt
CCOC(=O)Nc1ccc2c(COC(=O)CNS(=O)(=O)c3cccc(Br)c3)cc(=O)oc2c1,-24,-2,7,-8,3,-47
O=C(O)/C=C/c1ccc(-n2ccnc2)cc1,-3,-2,5,-4,1,-8
COc1ccc(/C(C)=N/NC(=O)c2ccncc2)cc1,-13,2,0,-11,-3,nt
COc1ccccc1NS(=O)(=O)c1cc(NC(=O)c2[nH]c(C)c(C(C)=O)c2C)ccc1N1CCOCC1,33,0,4,27,8,14
O=C(O)c1ccc(N=Cc2c(O)ccc3oc4c(c23)CCCC4)cc1,4,-3,10,4,13,-4
Cc1ccc2nc(SCC(=O)Nc3ccccc3N3CCOCC3)c(C#N)cc2c1,0,0,-11,0,-10,50*
O=C(c1cnn2c(C(F)(F)F)cc(-c3cccs3)nc12)N1CCN(C(c2ccccc2)c2ccccc2)CC1,-1,1,2,85*,0,-8
COc1ccccc1NS(=O)(=O)c1ccc(C(=O)Nc2ncccc2O)cc1,15,nt,1,8,9,nt
NS(=O)(=O)c1ccc(NC(=S)NNC(=O)CCC(=O)Nc2ccccc2Cl)cc1,0,-31*,-1,0,-4,nt
O=c1[nH]c(Nc2ccccc2)cc2ccccc12,38,-19,55*,54*,-7,72*
CC(=O)N=c1c(C#N)cc2c(=O)n3cccc(C)c3nc2n1CCCOC(C)C,23,-26*,0,16,-15,2
COc1ccc(N2C(=O)[C@@H]3[C@H](C2=O)[C@H]2c4ccccc4C=CN2[C@@H]3C(C)=O)cc1,26,nt,22,34*,0,54*
O=C1C(=O)N(c2ccccn2)C(c2cccc([N+](=O)[O-])c2)/C1=C(/O)c1ccc(Br)cc1 (stereo not drawn),-1,-1,1,-3,-7,nt
COCCN=c1scc(-c2ccco2)n1/N=C/c1ccc(O)c(O)c1O,11,nt,-15,-15,18,74*
COc1ccccc1N1CCN(C(=O)Cn2nc3n(C)c4ccccc4n3c(=O)c2=O)CC1,16,1,31*,2,nt,-19
COc1ccccc1NOC(=O)CCOc1ccccc1,nt,nt,nt,nt,2,nt
